Activity calls are given as the source filed them. Unless noted, how the calls were made is not given here.

The values that follow come from PubChem BioAssay.

Assay [1] is described as follows: resazurin metabolic signal in HepG2 cells – cell-based, resazurin fluorescence, 24 h, PK04 Diversity Set, profiling panel (AID 1172). Further: test concentration not given here. As to conditions: HepG2 viability, higher = more signal.
Assay [2] in a line: budding yeast growth changes without added modifier – OD600, strain BY4716, 24 h, basal condition, primary screen (AID 1173). As to conditions: S. cerevisiae BY4716 growth, OD600, 24 h; higher = more signal, called active from +8 up or from −8 down.
A short description of assay [3]: viability profiling in MM1S myeloma cells – cell-based, resazurin fluorescence, basal, 24 h, PK04 Diversity Set, profiling panel (AID 1174).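 Further: MM1S multiple myeloma cell line; test concentration not given here.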 The conditions noted are these: higher = more signal, called active from +8 up or from −8 down.
The target in assay [4] is Dihydroorotate dehydrogenase (quinone), mitochondrial (Plasmodium falciparum (isolate 3D7)) (UniProt Q08210). Briefly: inhibition of P. falciparum DHODH – biochemical, C-terminal His tag, absorbance 600 nm, primary screen (AID 1175).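 Further: recombinant parasite enzyme with a five histidine tag at its C terminus; test concentration not given here.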 The conditions noted are these: PfDHODH enzyme, DCIP absorbance 600 nm; higher = more signal, called active from +8 up or from −8 down.
Chain of Dihydroorotate dehydrogenase (quinone), mitochondrial (Plasmodium falciparum (isolate 3D7)) (Q08210 whole entry, looked up): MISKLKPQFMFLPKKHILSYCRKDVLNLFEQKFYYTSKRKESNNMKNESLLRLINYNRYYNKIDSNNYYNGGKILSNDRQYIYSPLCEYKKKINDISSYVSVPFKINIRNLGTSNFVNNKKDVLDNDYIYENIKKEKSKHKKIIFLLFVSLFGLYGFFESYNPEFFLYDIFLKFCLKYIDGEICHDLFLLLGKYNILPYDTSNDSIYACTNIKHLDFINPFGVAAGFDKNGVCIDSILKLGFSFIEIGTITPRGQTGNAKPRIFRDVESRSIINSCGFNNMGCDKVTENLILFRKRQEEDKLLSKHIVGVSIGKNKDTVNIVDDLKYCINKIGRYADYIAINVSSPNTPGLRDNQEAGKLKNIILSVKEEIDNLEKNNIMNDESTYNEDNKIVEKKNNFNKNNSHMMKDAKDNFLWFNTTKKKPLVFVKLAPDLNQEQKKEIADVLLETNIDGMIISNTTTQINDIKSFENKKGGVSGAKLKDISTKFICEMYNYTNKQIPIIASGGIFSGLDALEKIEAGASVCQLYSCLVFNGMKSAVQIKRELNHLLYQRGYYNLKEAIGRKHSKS
Assay [5] is described as follows: inhibition of PAO1 biofilm formation – strain PAO1, LB-PBS medium, absorbance 600 nm, primary screen (AID 1176). Further: test concentration not given here. The conditions noted are these: P. aeruginosa PAO1 growth/biofilm, A600, 12 h; higher = more signal.
Assay [6] in a line: growth modulation of vineyard yeast isolate – strain RM11-1a, OD600, basal, 24 h, primary screen (AID 1177).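 Further: cultures grown under basal conditions with no added stressor; test concentration not given here.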 The conditions noted are these: S. cerevisiae RM11-1a growth, OD600, 24 h; higher = more signal, called active from +8 up or from −8 down.
Assay [7] is described as follows: growth of efflux-deficient E. coli DRC39 – strain DRC39, OD650, 24 h, E. coli filamentation inducers, primary screen (AID 1178).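 Further: growth measured as culture turbidity by optical density at 650 nm; test concentration not given here.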 As to conditions: E. coli DRC39 acrAB, higher = more signal, called active from +8 up or from −8 down.
Assay [8] can be described thus: growth of efflux-deficient E. coli DRC39 – strain DRC39, OD650, 48 h, E. coli filamentation inducers, primary screen (AID 1179).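 Further: screen aims at cell division blockers that make cells filament.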 As to conditions: E. coli DRC39 delta-acrAB growth, higher = more signal, called active from +8 up or from −8 down.
Assay [9] can be described thus: viability profiling in RPMI8226 myeloma cells – cell-based, resazurin fluorescence, basal, 24 h, PK04 Diversity Set, profiling panel (AID 1180).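 Further: RPMI8826 multiple myeloma cell line at 5000 cells per well; test concentration not given here.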 The conditions noted are these: higher = more signal. (Alamar Blue is a resazurin reagent that responds to reducing activity.)
The target in assay [10] is E3 ubiquitin-protein ligase XIAP (Homo sapiens) (UniProt P98170). Briefly: small molecules binding XIAP protein – biophysical, small-molecule microarray, fluorescence 635 nm, primary screen (AID 1181).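 Further: score merges 667 nm emission and signal to noise over triplicate slides.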 The conditions noted are these: higher = more signal.
Chain of E3 ubiquitin-protein ligase XIAP (Homo sapiens) (P98170 whole entry, looked up): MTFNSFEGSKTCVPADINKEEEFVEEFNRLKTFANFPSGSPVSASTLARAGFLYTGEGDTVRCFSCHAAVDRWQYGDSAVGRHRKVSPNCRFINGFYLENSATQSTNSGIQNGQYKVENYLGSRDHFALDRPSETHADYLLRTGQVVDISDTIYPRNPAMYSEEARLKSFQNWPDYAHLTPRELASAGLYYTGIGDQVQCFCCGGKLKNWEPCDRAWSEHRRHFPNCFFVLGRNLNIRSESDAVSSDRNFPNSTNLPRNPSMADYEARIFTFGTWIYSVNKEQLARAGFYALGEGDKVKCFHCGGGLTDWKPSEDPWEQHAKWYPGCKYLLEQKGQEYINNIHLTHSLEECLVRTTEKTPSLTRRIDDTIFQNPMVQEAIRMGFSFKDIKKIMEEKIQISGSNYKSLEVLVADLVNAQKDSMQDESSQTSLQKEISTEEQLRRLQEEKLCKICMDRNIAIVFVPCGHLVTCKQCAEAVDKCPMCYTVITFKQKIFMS

`C#CCN(CC1=CCCCC1)[C@H](c1ccccc1Br)[C@@H](O)Cc1ccccc1`: the z-score in [1] was 1.47; in [2], -2.52 (inactive); in assay [3], 1.05 (inactive); in assay [5] it was 0.236 (inactive); in [6] it was 0.404 (inactive); in assay [7], 0.657 (inactive). Further, the results for the z-score in [8] and in assay [9] were 0.406 (inactive) and -0.486, respectively. Also, the composite z-score in assay [4] was 0.0019 (inactive); in assay [10], -0.209.
Take `COc1ccc(CCNC(=O)[C@@]2(C)c3ccccc3C(=O)N(Cc3cc(F)cc(C(F)(F)F)c3)[C@H]2c2ccc(CO)cc2)cc1`: the z-score in assay [1] was -0.469; in assay [2], -0.513 (inactive); in assay [3] it was 1.02 (inactive); in assay [5], 0.593 (inactive); in [6], 1.1 (inactive); in assay [7], 0.568 (inactive). Moreover, the z-score is 0.453 (inactive) in assay [8] and 0.652 in assay [9]. Besides, the composite z-score is 0.917 (inactive) in assay [4] and 0.003 in [10].
For `O=C(NCc1ccccc1)[C@@]1(Cc2ccccc2)N=C(c2ccc(OCCCO)cc2)O[C@H]1c1ccccc1`, the z-score in [1] was -0.0664; in [2], 0.629 (inactive); in [3], -1.67 (inactive); in [5], 0.494 (inactive); in assay [6] it was 1.7 (inactive); in [7] it was 0.482 (inactive). Moreover, the z-score in assay [8] was -0.3 (inactive); in assay [9], -2.66. The composite z-score in [4] was 0.987 (inactive); in [10] it was -0.0563.
As to `C=CCOC(=O)[C@H]1[C@@H]2C(=O)O[C@@H](c3ccccc3)[C@@H](c3ccccc3)N2[C@@H](c2ccc(OCCOC(=O)[C@@H]3C[C@@H]4C(=O)N5CCC[C@H]5C(=O)N4[C@@H]3c3cccc(OCCO)c3)cc2)[C@]12C(=O)Nc1ccccc12`, the z-score in [1] was -1; in assay [2] it was 1.15 (inactive); in assay [3] it was 0.0098 (inactive); in [5] it was 2.06 (inactive); in assay [6], 1.76 (inactive); in [7], -0.701 (inactive). The z-score in [8] was -1.5 (inactive); in assay [9] it was -0.0769. Also, the composite z-score in assay [4] was 0.613 (inactive); in assay [10], -0.22.
For the compound `COCCOC(=O)N1C(=O)[C@@]2(c3cc(C#CCNC(N)=O)ccc31)[C@H](C(=O)NC[C@H](O)c1ccccc1)[C@H]1C(=O)O[C@H](c3ccccc3)[C@H](c3ccccc3)N1[C@@H]2c1ccccc1OCCO`, the z-score in assay [1] was -0.577; in [2] it was 1.39 (inactive); in [3], 0.796 (inactive); in [5] it was 2.62 (inactive); in assay [6] it was 1.97 (inactive); in assay [7], 1.01 (inactive). The values for the z-score in [8] and in assay [9] were 1.1 (inactive) and 0.952, respectively. The composite z-score in assay [4] is 0.272 (inactive); in assay [10], 0.108.
`CN1C(=O)[C@]2(Cc3ccccc3)N=C(c3ccc(OCCCO)cc3)O[C@@H]2c2ccccc21`: the z-score in assay [1] was -0.635; in assay [2], -1.79 (inactive); in assay [3], -2.57 (inactive); in assay [5], 0.814 (inactive); in assay [6], 1.13 (inactive); in [7], 0.757 (inactive). Moreover, the results for the z-score in assay [8] and in assay [9] were 0.0422 (inactive) and -2.41, respectively. The composite z-score in assay [4] is 0.539 (inactive); in [10], 0.0617.
`CC(C)C[C@@H]1NC(=O)[C@H]2C[C@@H](C(=O)NCCCCCCN(C)C)[C@@H](c3ccc(O)cc3)N2C1=O`: the z-score in assay [1] was -0.447; in assay [2] it was -0.476 (inactive); in assay [3] it was -0.671 (inactive); in assay [5] it was -0.214 (inactive); in assay [6], -0.217 (inactive); in assay [7], 0.0306 (inactive). Besides, the z-score was 0.152 (inactive) in assay [8] and -1.26 in assay [9]. Further, the composite z-score in assay [4] is -0.687 (inactive); in assay [10], 0.125.
For the compound `COCC(=C=CC[C@@H](O)c1ccccc1OCCO)C[C@@H](O)c1cc(Cl)cc(Cl)c1O`, the z-score was -0.127 in assay [1]; -2.33 (inactive) in [2]; -0.541 (inactive) in assay [3]; 0.26 (inactive) in assay [5]; 0.216 (inactive) in assay [6]; -0.259 (inactive) in assay [7]. For the same compound, the z-score in assay [8] was -0.424 (inactive); in assay [9], -0.394. Further, the composite z-score in [4] was -1.31 (inactive); in [10], -0.0553.
For `CCOC(=O)C=Cc1cc([N+](=O)[O-])ccc1O`, the z-score is -0.495 in [1]; -4.86 (inactive) in assay [2]; -0.912 (inactive) in [3]; -0.501 (inactive) in [5]; 0.11 (inactive) in assay [6]; -0.238 (inactive) in assay [7]. Moreover, the values for the z-score in [8] and in [9] were -1.13 (inactive) and -0.688, respectively. The composite z-score in [4] was -4.74 (inactive); in assay [10], 0.193.
For the compound `COCCOC(=O)N1C(=O)[C@@]2(c3cc(C#CCCO)ccc31)[C@H](C(=O)Nc1nc3ccccc3s1)[C@H]1C(=O)O[C@H](c3ccccc3)[C@H](c3ccccc3)N1[C@@H]2c1ccc(OCCO)cc1`, the z-score was 1.04 in assay [1]; 1.96 (inactive) in assay [2]; -0.922 (inactive) in assay [3]; 2.84 (inactive) in assay [5]; 2.33 (inactive) in assay [6]; 0.348 (inactive) in assay [7]. Moreover, the z-score in assay [8] is 0.215 (inactive); in [9] it was -1.66. In addition, the composite z-score in assay [4] is -0.944 (inactive); in assay [10], 0.154.
